# Bioassay records deposited in PubChem BioAssay by National Center for Advancing Translational Sciences (NCATS).
# USP1 inh: Inhibitors of USP1/UAF1: Primary Screen | recombinant USP1/UAF1, Ub-Rhodamine cleavage fluorescence | Ubiquitin carboxyl-terminal hydrolase 1 (Homo sapiens), O94782 | hit rate 0.23% among 390,000 | Potency, µM (doses to about 57.1 µM), for the others: at the highest dose activity change, negative = inhibition, usual class: inhibitors; note: potency is the fitted concentration of half-maximal effect; % is set by controls: 0 for no effect and ±100 for the full control effect; nearly all actives have a fitted effect of over 60% in size
# Target sequence (O94782 whole entry, looked up): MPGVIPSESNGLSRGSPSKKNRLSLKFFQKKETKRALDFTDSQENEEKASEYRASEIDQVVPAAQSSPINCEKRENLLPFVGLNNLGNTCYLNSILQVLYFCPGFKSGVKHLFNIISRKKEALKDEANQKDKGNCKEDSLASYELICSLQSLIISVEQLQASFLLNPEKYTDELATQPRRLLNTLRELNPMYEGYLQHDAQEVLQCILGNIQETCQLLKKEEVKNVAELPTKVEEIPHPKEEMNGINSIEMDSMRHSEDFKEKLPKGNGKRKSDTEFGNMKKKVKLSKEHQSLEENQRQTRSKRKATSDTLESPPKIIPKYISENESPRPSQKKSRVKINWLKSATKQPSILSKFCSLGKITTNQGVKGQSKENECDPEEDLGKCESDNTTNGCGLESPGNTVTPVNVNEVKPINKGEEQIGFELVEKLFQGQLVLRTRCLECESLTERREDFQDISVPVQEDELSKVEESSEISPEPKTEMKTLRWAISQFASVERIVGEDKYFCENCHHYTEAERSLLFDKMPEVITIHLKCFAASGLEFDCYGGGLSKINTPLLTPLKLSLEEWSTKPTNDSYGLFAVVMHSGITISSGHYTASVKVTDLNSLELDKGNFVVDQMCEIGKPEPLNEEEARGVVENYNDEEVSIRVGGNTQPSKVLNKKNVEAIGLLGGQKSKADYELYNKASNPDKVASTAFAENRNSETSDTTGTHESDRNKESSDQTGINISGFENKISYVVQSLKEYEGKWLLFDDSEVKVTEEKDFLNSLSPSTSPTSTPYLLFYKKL
#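 USP1/UAF1 complex (1 nM) preincubated 15 min at room temperature with compound, then Ub-Rho substrate (150 nM final) added. Kinetic fluorescence at 480/540 nm over 6 reads at 60 s intervals; 50 mM HEPES pH 7.8, 0.5 mM EDTA, 0.1 mg/ml BSA, 1 mM TCEP, 0.01% Tween-20.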
# ATXN2 expr inh: Primary qHTS for Inhibitors of ATXN expression. HEK-293 ATXN2-luciferase reporter, luminescence, 24 h. Potency, µM (top dose mostly 57 µM), without a hit: top-dose activity change, negative = inhibition, usual class: inhibitors. hit rate 0.72% among 360,000; note: potency is the fitted concentration of half-maximal effect; % is set by controls: 0 for no effect and ±100 for the full control effect; nearly all actives have a fitted effect of over 55% in size
#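 ATXN2-luciferase reporter cells (luciferase flanked by upstream and downstream ATXN2 gene portions) were treated 24 h at 37 °C with compounds at up to 57 uM. SteadyGlo luminescence gave expression; GF-AFC fluorescence gave viability.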
# IL-1B inflam inh: qHTS for Inhibitors of Inflammasome Signaling: IL-1-beta AlphaLISA Primary Screen; THP-1 LPS/ATP IL-1B secretion, AlphaLISA, 16 h; hits give low values; activity change, % at 57.5 µM; hit rate 4.7% among 360,000; AID 743279, 2014; in the data active = activity change below about -50%; inconclusive = mostly about -30% to -49%; note: % is set by controls: 0 for no effect and ±100 for the full control effect
#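 THP-1 cells pretreated 1 hr with compounds (up to 57.5 uM final), then stimulated with LPS (250 ng/mL final) plus ATP (1.25 mM final); secreted IL-1B measured by AlphaLISA after 16 hr, decreased signal indicating inhibition.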
# ATXN viability: Viability Counterscreen for Primary qHTS for Inhibitors of ATXN expression. S2 cells (HEK-293 line with an ATXN2-luciferase reporter) viability, CellTiter-Fluor protease fluorescence, 24 h. AID 651635, 2014. hit rate 0.49% among 400,000. Potency, µM (doses to about 56.7 µM), hits mostly cytotoxic; note: potency is the fitted concentration of half-maximal effect; nearly all actives have a fitted effect of over 40% in size
# USP2a block: qHTS Assay for Inhibitors of Ubiquitin-specific Protease USP2a Using CHOP2 as the Reporter | Ubiquitin carboxyl-terminal hydrolase 2 (Homo sapiens), O75604 | USP2 core, Ub-CHOP2 coupled fluorogenic reporter, 485/531 | Potency, µM (titrated, usually from 38.3 µM), for the others: at the top dose activity change, negative = inhibition, usual class: inhibitors | hit rate 0.01% among 330,000;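 note: potency is the fitted concentration of half-maximal effect; plate controls were DMSO wells for no effect and full inhibition by NEM control for full effect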
#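 Cell-free coupled assay: 10nM USP2 core preincubated 30min RT with compound in Tris-HCl pH 8.0/CaCl2/CHAPS buffer, then 25nM Ub-CHOP2 and 25nM reporter substrate; fluorescence (Ex 485/Em 531) read after 60min RT, normalized to NEM inhibition, concentration-response curves fitted.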
# * = called active by the depositor; i = inactive; ? = inconclusive; nt = no result given; [ ] = dose if it differs, or a comment. Most compounds without a hit are left out; they make up all but 4.8% or so of the library. Unless noted, calls come from the whole dose curve; as a rule, active = well fitted curve in the direction sought with a large enough effect; inconclusive = small, poorly fitted or top-dose-only effect, or another doubt; inactive = no such curve, though single readings can be large; an effect the other way counts as inactive or inconclusive.
SMILES,USP1 inh,ATXN2 expr inh,IL-1B inflam inh,ATXN viability,USP2a block
CCOc1ccc(NC(=O)C(=O)NCCc2csc(-c3ccc(F)cc3)n2)cc1,-27.7%,-7.4%,nt,i,nt
CN(C)CCCN(C(=O)c1ccc(S(=O)(=O)N2CCc3ccccc32)cc1)c1nc2ccc(F)cc2s1,-21.0%,?,-81.1*,i,0.7%
O=C1NC[C@@H](CCCCN2C[C@H](Cc3ccccc3)N(CCC3CCCCC3)C(=O)C2=O)N(CCc2ccc(O)cc2)C1=O,nt,-6.2%,-59.0*,i,nt
CC(C)CC(COCc1cccc(C(F)(F)F)c1)N1CCN(C(=O)c2cccc(C(F)(F)F)c2)CCC1=O (centres undefined),?,?,-66.7*,nt,1.0%
Cc1ccccc1NC(=O)Nc1nc(C(N)C2CCCCC2)cs1 (centres undefined),nt,?,-54.4*,i,nt
S=c1[nH]nc(-c2cc(-c3ccccc3)n[nH]2)n1/N=C/C(Br)=C/c1ccccc1,0.1%,?,-99.2*,29.9µM*,1.9%
CN(C)CCNC(=O)COc1ccc(C23CC4CC(CC(C4)C2)C3)cc1,-5.5%,-16.6%,-59.2*,i,0.4%
Cc1cc(C)nc(NC(=O)/C=C/c2ccc(Cl)cc2Cl)c1,-16.9%,30.9%,-52.8*,i,3.2%
O=C(CCCN1C(=O)S/C(=C/C=C/c2ccccc2)C1=O)Nc1ccc(C(=O)O)cc1,-17.0%,0.9%,-8.9,i,1.2%
CCCCn1c(N)c(N(CCC(C)C)C(=O)COC(=O)c2ccc([N+](=O)[O-])s2)c(=O)[nH]c1=O,-8.9%,-16.8%,-73.9*,i,-0.2%
O=[N+]([O-])c1cc(S(=O)(=O)Nc2ccccc2)ccc1N1CCN(c2ccccc2)CC1,-12.4%,-34.5%,-63.9*,?,-8.4%
O=C(NCCOc1ccccc1)C1Nc2ccc(C(F)(F)F)cc2C2c3ccccc3CC12 (centres undefined),-15.9%,-36.7%,-74.0*,i,nt
Cc1cc2cc(CN(Cc3ccc4c(c3)OCO4)Cc3nnnn3C3CCCC3)c(=O)[nH]c2cc1C,-18.8%,2.5%,-5.8,?,0.7%
CC1=CN2C(=N)/C(=C/c3ccc(Sc4ccc(C)cc4)o3)C(=O)N=C2S1,?,18.8%,-58.4*,i,-7.6%
COc1ccc(C2NCCc3c2[nH]c2ccccc32)cc1COc1ccc(F)cc1 (centres undefined),-10.1%,28.2µM*,-93.4*,31.6µM*,-11.9%
O=C(O)c1cccc(Nc2ncnc3scc(-c4ccccc4)c23)c1,-16.7%,12.5%,nt,i,nt
COc1ccc2nc(SCC(=O)N3CCNC3=O)[nH]c2c1,-12.1%,0.5%,3.3,i,-0.9%
Cc1ccc(S(=O)(=O)C(NC(=O)c2ccccc2)=C(Cl)Cl)cc1,-8.0%,?,-116.7*,?,nt
CCC(C)NC(=O)CCc1nnc2ccc(N3CCC(C)CC3)nn12 (centres undefined),-10.4%,4.8%,-8.3,i,0.3%
OC(c1ccc2c(c1)CN(Cc1cccn1-c1ncccn1)CCO2)C1CCCCC1 (centres undefined),nt,nt,nt,i,nt
COc1cc(NC(=O)CSc2ccc(-c3sc(C)nc3C)nn2)cc(OC)c1,-3.7%,nt,nt,nt,nt
CCN(CC)C(=O)CSc1nc2sc3c(c2c(=O)n1CCCOC)CCC3,-4.2%,3.8%,-54.6*,i,-1.5%
O=C(N/N=C/c1c(O)ccc2ccccc12)c1ccc(CO)nc1,-22.6%,3.98µM*,114.0,i,19.5%
O=c1cc(N2CCOCC2)oc2c(-c3cccc4c3sc3ccccc34)cccc12,nt,-18.0%,nt,nt,nt
Cc1cccc(N(Cc2cc3ccc(C)cc3[nH]c2=O)S(=O)(=O)c2ccccc2)c1,-12.3%,nt,-2.1,?,-1.5%
SMILES,USP1 inh,ATXN2 expr inh,IL-1B inflam inh,ATXN viability,USP2a block
CCOC(=O)c1ccc(NC(=S)N(Cc2cccnc2)Cc2ccco2)cc1,0.2%,-8.4%,-3.0,i,-3.1%
CCC(=O)NC(c1ccc(C)cc1)c1cc(Cl)c2cccnc2c1O (centres undefined),nt,?,nt,?,-7.2%
O=C(C[n+]1cc(-c2ccc(F)cc2)n2c1CCC2)Nc1nc(-c2ccccc2)cs1,-15.8%,25.6%,-2.3,i,-1.8%
CCCCCCCCCCOCC(O)CN (centres undefined),nt,39.8µM*,nt,39.8µM*,nt
Cc1ccc(SCC2(O)CCN(S(=O)(=O)c3ccc(Cl)cc3)CC2)cc1,-12.6%,-21.7%,-17.8,i,-1.4%
COc1ccc(C)cc1NC(=O)Cc1c(C(=O)O)c(C)cn1C,-8.8%,1.1%,nt,i,nt
CC(C)CN1CCC(=O)N(CCN=[N+]=[N-])CC1,-23.3%,0.7%,14.5,i,2.2%
COc1ccc(-c2noc(CCCC(=O)O)n2)cc1,-6.3%,3.98µM*,0.0,i,-0.2%
O=S(=O)(NNc1ccc(F)cc1F)c1cccc(Cl)c1,-11.8%,-6.5%,-10.7,i,8.5%
Nc1ccc([N+](=O)[O-])cc1O,nt,-10.2%[116 µM],nt,?,nt
CN(C)C(CNc1ccc(C(F)(F)F)cc1[N+](=O)[O-])c1ccccc1 (centres undefined),-8.5%,-6.4%,-78.6*,i,-8.7%
Clc1ccc2c(N/N=C/c3cccc(Br)c3)ccnc2c1,-13.1%,?,-99.2*,nt,2.0%
CCN1C(=O)C(O)(CC(=O)/C=C/C=C/c2ccccc2)c2ccccc21 (centres undefined),-18.7%,-13.0%,?,i,3.6%
Fc1ccc2c(c1)C(c1ccncc1)=NNC(c1ccc(Cl)cc1)=N2,-10.9%,-20.4%,-67.3*,i,1.1%
CCNc1nc(-c2sc(NC(=O)C(C)(C)C)nc2C)c(-n2cc(-c3ccccc3)nn2)s1,nt,14.1µM*,-76.5*,nt,nt
COc1cccc(CNc2ccccc2O)c1OCc1ccccc1F,-14.3%,-12.8%,-92.2*,i,0.7%
COc1ccc(NC(=O)Nc2ccc(F)cc2F)c(C)c1,-16.7%,18.0%,-25.9,i,-4.9%
CCC(=O)N1c2ccc(S(=O)(=O)CCC(=O)N3CCN(c4ccccc4F)CC3)cc2CC1C (centres undefined),-7.8%,-19.8%,-21.8,i,0.0%
Cc1ccc(-c2nnc(N3CCCCC3)c3ccccc23)cc1,-25.4%,-2.3%,-55.7*,?,1.8%
COc1cccc(Cl)c1NC(=O)N1CCc2c([nH]c3ccccc23)C1C(F)(F)F (centres undefined),-17.1%,?,-7.9,?,7.1%
